This test deals with MDA-MB-468 breast. Description: NCI-60 one-dose screen, 48 h (100 = growth as untreated, 0 = no growth, -100 = all killed). The note with it: 10 µM unless noted.

Values joined by “and” are separate entries in the source; they are usually repeats but may differ in a detail not shown here. Identical values can stand only once. This is part of a sample that, as a whole, favours compounds with a hit. Of some 83,000 tested, about 20% had one in any assay.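 96-well plates, one dose, 48 hours. Percent growth reported; active if below 10.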 A number with no mark means an inactive call. Active and inactive are the calls of the source.

We go through 37 molecules from PubChem BioAssay (NCI).

As for `Cn1cc(-c2ccc3nc(-c4ccc(CC(=O)Nc5cc(C(C)(C)C)no5)cc4)cnc3c2)cn1`, the growth is 14.8% [30 µM].

For the molecule `CCOC(=O)c1cc(C(=O)OCC)c(C)nc1C`, the growth was 109%.

For `COc1cc2nc(Cl)nc(Nc3cccc(C4=Nc5c(N)nc(N)nc5NC(c5ccc(Br)cc5)C4)c3)c2cc1OC` (configuration not stated), the growth is 90.3%.

For `COc1ccc(/C=C(/C(=O)N2CCNCC2)c2cc(OC)c(OC)c(OC)c2)cc1O`, the growth was -4.45% (active).

Turning to `C/C(=N\O)[C@H]1C[C@]23CC[C@]4(C)[C@H](CC[C@@H]5[C@@]6(C)CC/C(=N/O)C(C)(C)[C@@H]6CC[C@]54C)[C@H]2[C@H](C)C1(C)OC3`, the growth is 103%.

With `COc1cc(C(=O)/C=C/c2cn(-c3ccccc3)nc2-c2cccc(Nc3ccnc4cc(Cl)ccc34)c2)cc(OC)c1OC`, the growth was 71.7%.

Take `Nc1nc(N)c2nc(CNc3ccc(C(=O)NC(CCC(=O)O)C(=O)O)cc3)cnc2n1` (configuration not stated): the growth was 13.1% and 12%.

For the molecule `Cc1ccncc1C(=O)O`, the growth is 101%.

Consider `CN(C)S(=O)(=O)c1ccc(S(=O)(=O)Nc2cccc(Cl)c2N2CCCCC2)cc1`, for which the growth was 67.8%.

For `c1ccc(Nc2nc(-c3ccccn3)cs2)nc1`, the growth is -14.6% (active).

In the case of `COc1ccc2[nH]c(O)c(C(=Nc3ccc(N(C)C(=O)CN4CCN(C)CC4)cc3)c3ccccc3)c2c1`, the growth is 58.1%.

In the case of `CCCCC(=O)c1ccc(OC)cc1`, the growth is 85.2%.

Turning to `COc1cc2cc(Oc3ccc(NC(=O)Nc4ccc(Cl)c(C(F)(F)F)c4)cc3)c(C)nc2cc1OCCN1CCOCC1`, the growth is -13.5% (active).

On to `CC(C)C(NC(=O)CN)C(=O)O` (configuration not stated), for which the growth was 104%.

As to `C[n+]1ccc(Nc2ccc(NC(=O)c3ccc(Nc4cc[n+](C)c5ccc(N)cc45)cc3)cc2)cc1`, the growth was 94.8%.

Consider `c1csc(-c2cn3nc(-c4c[nH]c5ccccc45)sc3n2)c1`, for which the growth was 19.4%.

As to `COc1ccc(C(=O)N2N=C(c3ccc(Br)cc3)CC2c2cn(-c3ccccc3)nc2-c2ccccc2)cc1` (configuration not stated), the growth is 69%.

In the case of `O=C(c1ccccc1)[C@@H](c1ccccc1)[C@]1(O)C(=O)Nc2ccccc21`, the growth is 102%.

As to `C[n+]1c(/C=C\C=C\N2CCCCC2)sc2ccccc21`, the growth was -17% (active).

Consider `Cc1cn(-c2cc(F)cc(NC(=O)c3ccc(C)c(Nc4nccc(-c5cccnc5)n4)c3)c2)cn1`, for which the growth is -63.4% (active).

On to `C=CC1=C(C)C2=NC1=CC1=NC(=CC3=C(C)C4=C(O)C(C(=O)O)C(=C5NC(=C2)C(C)C5CCC(=O)O)C4=N3)C(CC)=C1C` (configuration not stated), for which the growth is 115%.

For `O=c1c2cc(F)ccc2sc2c(N3CCNCC3)nc3ccc(F)cc3c12`, the growth was -59.9% (active).

With `COc1ccc2c(c1OC)CO[C@@H]2[C@H]1c2c(cc3c(c2OC)OCO3)CCN1S(=O)(=O)c1cn(C)cn1`, the growth was 17.4%.

Turning to `N#Cc1ccc(NC(=O)Nc2nc3ccc(OC(F)(F)F)cc3s2)cc1`, the growth is -2.64% (active).

Consider `CC(=O)N1c2ccccc2NC2=C(C(=O)N(Cc3ccccc3)C2(C)C)C1c1ccco1` (configuration not stated), for which the growth was -1.86% (active).

As for `C(/C=C/c1ccccc1)=Nc1ccc(CCc2ccc(N=C/C=C/c3ccccc3)cc2)cc1`, the growth was 83.3%.

On to `CC(=O)c1cc2c(N)c(C(=O)Nc3cccc4c3OCCO4)sc2nc1C`, for which the growth is 86.1%.

On to `CCCCCCCC/C=C\CCCCCCCC(=O)OCCCCCC`, for which the growth was 95.8%.

For the molecule `CNC(=O)c1cc(Oc2ccc3nc(NC(=O)c4cccc(C(F)(F)F)c4)sc3c2)ccn1`, the growth is 106%.

On to `O=C(CN1CCOCC1)N1CCOCC1`, for which the growth is 108% and 116%.

For `CCN(CC)CCCC(Nc1c2ccc(Cl)cc2nc2ccc(OC)cc12)c1ccncc1` (configuration not stated), the growth is 88.5%.

`O=C(CCc1nnc(CN(c2ccccc2)c2ccccc2)o1)c1nc2ccccc2[nH]1`: the growth was 89.1%.

As to `COc1ccc(/C=c2/c(=O)[nH]c3nc4sc(C)c(C)c4c(=O)n23)cc1`, the growth was 83.1%.

Turning to `O=c1cc(-c2ccc(Cl)cc2)[nH]c2ccccc12`, the growth was 85.6%.

For `CN(C)CCCOc1ccc2c(c1)CN(C(=O)c1cc(C(=O)N3Cc4cccc(F)c4C3)ccc1O)C2`, the growth was 106%.

For `CCOC(=O)CSc1nc(-c2cc(OC)ccc2OC)cc(-c2ccc(OC)cc2)c1C#N`, the growth was 92.7%.

For `CC(O)/C=C/C=C/C(O)CC/C=C/C(=O)NCC(C)(C)O` (configuration not stated), the growth was 102%.
